The values below come from PubChem BioAssay (NCATS).

Molecules are shown by their SMILES. Where “and” joins values, the source holds several entries; their conditions need not be identical. Identical values can stand only once. Results filed as inconclusive are left out. Calls of active or inactive are those of the source. Unless noted, calls follow the shape of the dose curve; as a rule, active = well fitted curve in the direction sought with a large enough effect; inconclusive = small, poorly fitted or top-dose-only effect, or another doubt; inactive = no such curve, though single readings can be large; an effect the other way counts as inactive or inconclusive.

The nature of test [1]: P-glycoprotein substrates identified in KB-8-5-11 adenocarcinoma cell line, qHTS therapeutic library screen (AID 1346987). Also: nearly all actives have a fitted effect of over 65% in size. Also: potency is read from the fitted curve at half-maximal effect. The essentials: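 Compounds are pinned in dose-response onto KB-8-5-11 cells (500 cells/well, colchicine-free medium) and left 72 h at 37 degree C. CellTiter-Glo luminescence then yields AC50 values.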
A short description of test [2]: NS1 protein of Zika virus - qHTS assay to identify small molecule inhibitors in human HEK 293 cells (AID 1347053). Also: nearly all actives have a fitted effect of over 55% in size. Also: potency is read from the fitted curve at half-maximal effect. The essentials:
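Read-out is a two-antibody TR-FRET for ZIKV NS1, normalized between uninfected cells and infected cells. Compound added 1 h before MR766 infection at MOI 0.5; human HEK 293 cells incubated 24 h, 37 C.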
Background: Quantitative high-throughput screening tests each substance at several concentrations.

Test [3] is described as follows: qHTS of pediatric cancer cell lines to identify multiple opportunities for drug repurposing: Primary screen for TC32 cells (AID 1347089). Also: nearly all actives have a fitted effect of over 60% in size. Also: potency is read from the fitted curve at half-maximal effect. The method, boiled down:
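A viability screen of TC32 cells was run over 48 h, with primary MIPE doses spanning 0.78 nM–46 µM and NPC doses 0.59 nM–46 µM. ATP luminescence (CellTiter-Glo) served as the read-out.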

Test [4] is described as follows: qHTS of pediatric cancer cell lines to identify multiple opportunities for drug repurposing: Primary screen for DAOY cells (AID 1347090). Also: nearly all actives have a fitted effect of over 55% in size. Also: potency is read from the fitted curve at half-maximal effect. The essentials:
(§1)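 Cell viability, CellTiter-Glo luminescence; 500-1,000 cells/well, 8- or 11-point titration, 48 h compound exposure at 37 degrees C, 5% CO2. Controls: DMSO neutral, bortezomib 2.3 µM final as positive.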

The nature of test [5]: qHTS of pediatric cancer cell lines to identify multiple opportunities for drug repurposing: Primary screen for SJ-GBM2 cells (AID 1347091). Also: potency is read from the fitted curve at half-maximal effect. The method, boiled down: as §1
Test [6] in a line: qHTS of pediatric cancer cell lines to identify multiple opportunities for drug repurposing: Primary screen for A673 cells (AID 1347092). Also: nearly all actives have a fitted effect of over 45% in size. Also: potency is read from the fitted curve at half-maximal effect. The method, boiled down: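 Titration-based qHTS on A673 cells: MIPE compounds spanned 11 points (0.78 nM to 46 µM final), NPC compounds 8 points (0.59 nM to 46 µM final). Viability after 48 h was measured by ATP luminescence.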
A short description of test [7]: qHTS of pediatric cancer cell lines to identify multiple opportunities for drug repurposing: Primary screen for SK-N-MC cells (AID 1347093). Also: potency is read from the fitted curve at half-maximal effect. The method, boiled down:
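Metabolically active cells were quantified by ATP-dependent luminescence (CellTiter-Glo, 15 min at room temperature) following 48 h treatment. Cells had been plated at 500-1,000 per well and settled for 5 h beforehand.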

A short description of test [8]: qHTS of pediatric cancer cell lines to identify multiple opportunities for drug repurposing: Primary screen for BT-37 cells (AID 1347094). Also: potency is read from the fitted curve at half-maximal effect. The essentials:
(§2)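 ATP-based luminescence (CellTiter-Glo) quantifies viability after a 48-hour exposure. Compounds are dosed across 8 or 11 final concentrations; DMSO and 2.3 µM bortezomib serve as controls.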

Test [9] in a line: qHTS of pediatric cancer cell lines to identify multiple opportunities for drug repurposing: Primary screen for NB-EBc1 cells (AID 1347095). Also: potency is read from the fitted curve at half-maximal effect. The method, boiled down:
as §2

Test [10] is described as follows: P-glycoprotein substrates identified in KB-3-1 adenocarcinoma cell line, qHTS therapeutic library screen (AID 1346986). Also: nearly all actives have a fitted effect of over 60% in size.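 Also: potency is read from the fitted curve at half-maximal effect; potency is for cytotoxicity meaning loss of cell viability.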 The essentials:
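Viability read by CellTiter-Glo after 72 h compound exposure in dose-response of KB-3-1 and KB-8-5-11 (P-gp-high) cells. Hits needed AC50 < 10 uM, >50% maximum response and curve class -1.1 to -2.4. Cherry-picks retested ± tariquidar, including pcDNA/MDR-19 HEK-293 pair.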

A short description of test [11]: Natriuretic polypeptide receptor (hNpr1) antagonism - Pilot counterscreen GloSensor control cell line (AID 1347045; calls by dose curve; also: series mostly up to about 38 µM). The method, boiled down:
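Control counterscreen: luciferase cGMP-biosensor HEK293 cells (no Npr1) received compound for 30 min at room temperature after GloSensor substrate loading. Luminescence was measured before and 20 min after soluble guanylyl cyclase activation by 50 uM nitroprusside.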
(In general: A counterscreen serves to expose hits that act by an unwanted route or on another target.)

For test [12], the target named is Atrial natriuretic peptide receptor 1 (Homo sapiens) (UniProt P16066). Description: Natriuretic polypeptide receptor (hNpr1) antagonism - Pilot screen (AID 1347049; calls by dose curve;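 also: HEK293 cells with hNpr1 and GloSensor cGMP luciferase stimulated by 0.1 nM hNppA; agonist-evoked cGMP luminescence read 20 min after hNppA addition; potency is read from the fitted curve at half-maximal effect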). The method, boiled down: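 Receptor antagonism read as cGMP-dependent luminescence in hNpr1/pGS-40F HEK293 cells: pre-read after 30 min compound exposure, post-read 20 min after hNppA agonist at 0.1 nM final, all at room temperature, protected from light; A-71915 titration as control.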

The target in test [13] is T1, Tyrosine-protein phosphatase non-receptor type substrate 1 (Homo sapiens) + Leukocyte surface antigen CD47 (Homo sapiens) (UniProt P78324+Q08722). Description: CD47-SIRPalpha protein protein interaction - LANCE assay qHTS validation (AID 1347057; active = well fitted curve in the direction sought with a large enough effect in the signal ratio, with a control signal flat, not every such curve was filed as active; the % refers to the signal ratio; also: series mostly up to about 38 µM). The essentials:
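Inhibition of soluble CD47/SIRPalpha ectodomain association by titrated compounds, measured as 665/615 nm time-resolved FRET ratio after sequential 30 min room-temperature incubations.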

For test [14], the target named is T1, Tyrosine-protein phosphatase non-receptor type substrate 1 (Homo sapiens) + Leukocyte surface antigen CD47 (Homo sapiens). Description: CD47-SIRPalpha protein protein interaction - HTRF assay qHTS validation (AID 1347058; active = well fitted curve in the direction sought with a large enough effect in the signal ratio, not every such curve was filed as active; the % refers to the signal ratio; also: series mostly up to about 38 µM). The essentials: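 Soluble extracellular domains (6His-CD47, Avi-tag-biotinylated SIRPalpha) in PBS pH 7.4 with 0.05% IGEPAL CA-630. Compounds were preincubated 30 min at RT with CD47 and anti-His-Eu, then SIRPalpha and SAV-XL665 were added. TR-FRET 665/615 ratio.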

For test [15] the target is unchanged. The experiment in a line: CD47-SIRPalpha protein protein interaction - Alpha assay qHTS validation (AID 1347059).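 Also: bead proximity luminescence from CD47 binding SIRPalpha after compound preincubation with SIRPalpha.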 The essentials: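 AlphaScreen signal between CD47-His (12.5 nM) and biotin-SIRPalpha (25 nM) soluble extracellular domains, bead-captured via Ni-NTA and streptavidin. Compounds, in 7-point titrations, met SIRPalpha 30 min before CD47; PBS pH 7.4 with 0.05% IGEPAL.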

In test [16] the target is Parathyroid hormone/parathyroid hormone-related peptide receptor (Homo sapiens) (UniProt Q03431). Description: qHTS for PTHR1 Agonists: Optimization Screen against the NCGC LOPAC library (AID 1347079).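 Also: GloSensor cAMP luminescence in HEK-293 GP2 cells expressing human PTHR1 with IBMX.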 The method, boiled down: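 HEK-293 GP2 cells, PTHR1 + GloSensor cAMP; 3000 cells/well, o/n. Luciferin + IBMX 0.5mM each (stock), 1 hr 37C. Cpd titration, 1 hr 37C. Lum after 15 min RT. Ctrl M-PTH(1-15) top 10uM.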
Sequence of Parathyroid hormone/parathyroid hormone-related peptide receptor (Homo sapiens) (Q03431 whole entry, looked up): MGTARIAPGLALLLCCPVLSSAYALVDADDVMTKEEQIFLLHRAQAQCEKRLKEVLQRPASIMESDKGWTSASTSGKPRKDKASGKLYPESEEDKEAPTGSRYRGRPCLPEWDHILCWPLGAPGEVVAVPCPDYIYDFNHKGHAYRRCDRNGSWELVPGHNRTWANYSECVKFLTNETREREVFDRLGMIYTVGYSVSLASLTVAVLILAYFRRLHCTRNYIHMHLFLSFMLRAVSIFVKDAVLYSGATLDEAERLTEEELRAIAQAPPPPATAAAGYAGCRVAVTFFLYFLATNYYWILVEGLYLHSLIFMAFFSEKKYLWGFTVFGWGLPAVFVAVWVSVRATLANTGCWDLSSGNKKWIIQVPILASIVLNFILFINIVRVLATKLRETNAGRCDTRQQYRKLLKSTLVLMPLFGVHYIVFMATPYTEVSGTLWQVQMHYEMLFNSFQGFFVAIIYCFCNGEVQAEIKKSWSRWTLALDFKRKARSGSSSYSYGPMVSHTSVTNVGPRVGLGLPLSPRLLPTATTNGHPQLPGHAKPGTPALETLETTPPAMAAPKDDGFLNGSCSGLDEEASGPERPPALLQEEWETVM

T1 sequence (P78324 whole entry, looked up, the tested form may be a part): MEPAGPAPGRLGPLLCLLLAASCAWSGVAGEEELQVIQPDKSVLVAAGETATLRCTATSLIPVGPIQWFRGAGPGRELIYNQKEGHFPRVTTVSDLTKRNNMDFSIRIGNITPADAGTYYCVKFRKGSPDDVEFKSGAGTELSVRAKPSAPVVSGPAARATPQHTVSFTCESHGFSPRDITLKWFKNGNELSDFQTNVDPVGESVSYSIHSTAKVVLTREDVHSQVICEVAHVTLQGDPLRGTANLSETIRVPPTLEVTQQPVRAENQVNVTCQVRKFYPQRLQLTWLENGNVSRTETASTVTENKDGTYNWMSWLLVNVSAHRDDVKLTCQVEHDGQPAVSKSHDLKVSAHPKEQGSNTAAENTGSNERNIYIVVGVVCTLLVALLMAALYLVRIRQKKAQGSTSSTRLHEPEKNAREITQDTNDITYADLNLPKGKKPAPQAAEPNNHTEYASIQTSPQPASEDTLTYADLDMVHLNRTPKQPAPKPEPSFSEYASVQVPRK
T1 sequence (Q08722 whole entry, looked up, the tested form may be a part): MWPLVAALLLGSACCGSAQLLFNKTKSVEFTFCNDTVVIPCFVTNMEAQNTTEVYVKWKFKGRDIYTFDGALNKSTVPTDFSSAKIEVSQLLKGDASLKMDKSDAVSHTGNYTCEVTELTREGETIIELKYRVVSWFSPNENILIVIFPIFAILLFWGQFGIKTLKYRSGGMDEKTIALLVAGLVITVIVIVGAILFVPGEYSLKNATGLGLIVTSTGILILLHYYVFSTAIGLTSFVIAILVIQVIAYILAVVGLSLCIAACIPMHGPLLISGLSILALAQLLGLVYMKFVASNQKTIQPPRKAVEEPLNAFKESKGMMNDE
Sequence of Atrial natriuretic peptide receptor 1 (Homo sapiens) (P16066 whole entry, looked up): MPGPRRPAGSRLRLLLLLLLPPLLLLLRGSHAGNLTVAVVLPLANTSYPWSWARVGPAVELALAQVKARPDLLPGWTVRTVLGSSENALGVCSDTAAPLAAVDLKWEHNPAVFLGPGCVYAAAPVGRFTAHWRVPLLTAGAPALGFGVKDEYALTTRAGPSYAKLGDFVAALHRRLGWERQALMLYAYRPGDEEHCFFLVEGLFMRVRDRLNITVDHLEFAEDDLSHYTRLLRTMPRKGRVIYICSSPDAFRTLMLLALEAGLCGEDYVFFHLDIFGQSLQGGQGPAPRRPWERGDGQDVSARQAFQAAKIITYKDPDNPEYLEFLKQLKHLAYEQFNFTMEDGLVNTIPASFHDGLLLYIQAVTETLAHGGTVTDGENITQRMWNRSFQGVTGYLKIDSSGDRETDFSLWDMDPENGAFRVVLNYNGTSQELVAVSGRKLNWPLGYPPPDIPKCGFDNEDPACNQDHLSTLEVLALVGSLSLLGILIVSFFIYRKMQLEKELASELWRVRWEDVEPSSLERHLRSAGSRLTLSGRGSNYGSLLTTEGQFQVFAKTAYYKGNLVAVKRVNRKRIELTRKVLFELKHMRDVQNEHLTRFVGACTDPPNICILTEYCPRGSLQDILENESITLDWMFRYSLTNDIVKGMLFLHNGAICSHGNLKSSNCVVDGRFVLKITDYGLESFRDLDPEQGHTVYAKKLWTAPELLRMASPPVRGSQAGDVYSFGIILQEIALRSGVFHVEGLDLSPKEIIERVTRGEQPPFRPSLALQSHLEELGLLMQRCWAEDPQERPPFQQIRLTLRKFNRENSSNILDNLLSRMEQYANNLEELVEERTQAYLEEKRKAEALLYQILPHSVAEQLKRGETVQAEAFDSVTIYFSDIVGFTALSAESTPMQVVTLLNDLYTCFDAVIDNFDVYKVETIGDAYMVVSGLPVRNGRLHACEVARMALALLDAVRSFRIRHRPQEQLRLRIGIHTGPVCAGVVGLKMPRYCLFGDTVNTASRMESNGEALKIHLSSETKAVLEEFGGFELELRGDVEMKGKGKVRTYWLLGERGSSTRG

For `CCc1c2c(nc3ccc(O)cc13)-c1cc3c(c(=O)n1C2)COC(=O)[C@]3(O)CC`, the Potency in test [1] is 231 nM (active); in test [2] it was 3.7 nM (active); in [3], 8.3 nM (active); in test [4], 29.6 nM (active); in test [5], 6.6 nM (active); in test [6], 7.4 nM (active). Besides, the Potency was 2.1 nM (active) in [7], 8.6 nM (active) in [8] and 1 nM (active) in test [9].

Take `O=C(O)CO.[NH2-].[NH2-].[Pt+2]`: the Potency entry in test [1], in test [2], in [3], in [4], in [5] and in test [6] was “inactive” in each case. Besides, the Potency result in test [7], in test [8] and in [9] was “inactive” each time.

`COc1ccc(-n2nc(C(N)=O)c3c2C(=O)N(c2ccc(N4CCCCC4=O)cc2)CC3)cc1`: the Potency entry in test [1], in test [2], in [3], in [4], in [7] and in [9] was “inactive” each time. Besides, the Potency in test [6] is 9350 nM (active); in [8] it was 12200 nM (active).

As to `CC(C)CC(=O)Nc1n[nH]c2c1CN(C(=O)C1CCN(C)CC1)C2(C)C`, the Potency entry in test [1] is “inactive”. Also, the Potency in test [2] was 26400 nM (active); in test [3], 5870 nM (active); in [4], 11800 nM (active); in [5] it was 1480 nM (active); in [6], 187 nM (active); in test [7], 52.6 nM (active). Also, in [8], the Potency was 485 nM (active).

Take `CC[C@H]1CN2CCc3cc(OC)c(OC)cc3[C@H]2C[C@@H]1C[C@@H]1NCCc2cc(OC)c(OC)cc21`: the Potency in [1] was 1180 nM (active); in [2], 118 nM (active); in [3], 1170 nM (active); in test [4] it was 935 nM (active); in test [5], 209 nM (active); in test [6], 118 nM (active). Moreover, the Potency in test [7] is 296 nM (active); in test [8], 544 nM (active); in test [9], 935 nM (active).

For `O=C(Nc1nc2cccc(-c3ccc(CN4CCS(=O)(=O)CC4)cc3)n2n1)C1CC1`, the Potency in test [10] was 20600 nM (active); in test [5], 18700 nM (active); in test [6], 11800 nM (active); in [8], 19300 nM (active); in test [9] it was 10500 nM (active). In [2], the Potency result is “inactive”.

For the compound `CC(C)c1cnn2c(NCc3ccccc3)cc(N[C@@H](CO)[C@H](O)CO)nc12`, the Potency in [1] is 1.18 µM (active) and 4.61 µM (active); in [2] it was 526 nM (active); in test [3], 1470 nM (active); in [4] it was 372 nM (active); in test [5] it was 166 nM (active); in test [6] it was 118 nM (active). For the same compound, the Potency is 296 nM (active) in [7], 306 nM (active) in test [8] and 187 nM (active) in test [9].

Turning to `Nc1ncnc2c1c(-c1cnc3[nH]ccc3c1)nn2C1CCCC1`, the Potency in test [1] was 590 nM (active) and 2.06 µM (active); in test [2], 16600 nM (active); in [3] it was 5870 nM (active); in [4], 3720 nM (active); in test [5], 132 nM (active); in test [6], 1870 nM (active). In addition, the Potency in [7] is 66.2 nM (active); in [9], 469 nM (active).

Turning to `COc1cccc(Nc2c(C(N)=O)cnc3c(C)cc(S(=O)(=O)c4cccc(C(=O)N(C)C)c4)cc23)c1`, the Potency result in test [1], in [2], in [3], in test [4], in test [5] and in [6] was “inactive” in each case. Besides, the Potency result in [8] and in test [9] was “inactive” each time. Also, the Potency in test [7] is 6450 nM (active).

Consider `CCOC(=O)C1=C(C)NC2=C(C(=O)CC(C)(C)C2)C1c1ccc(-c2ccccc2)cc1` (configuration not stated), for which the Potency result in test [10] and in test [3] was “inactive” each time. For the same compound, the Potency in test [2] is 10500 nM (active); in test [5] it was 4690 nM (active); in test [6], 3720 nM (active); in test [8], 3850 nM (active); in test [9] it was 5900 nM (active).

Turning to `Cc1c(C)n(Cc2ccc(-c3ccccc3C(=O)O)cc2)c2ccc(C(=O)N[C@@H](C)c3ccc([N+](=O)[O-])cc3)cc12`, the Potency entry in test [1], in [2] and in test [3] was “inactive” throughout. Further, the Potency was 29.6 nM (active) in test [4]; 23500 nM (active) in test [5]; 148 nM (active) in test [6]; 18.7 nM (active) in [7]; 968 nM (active) in [8].

With `O=C(Cc1ccc(-c2ccc(OCCN3CCOCC3)cc2)cn1)NCc1ccccc1`, the Potency in test [1] is 18.7 nM (active) and 580 nM (active); in [2], 74.3 nM (active); in test [3], 117 nM (active); in test [4], 37.2 nM (active); in [5] it was 18.7 nM (active); in [8], 68.5 nM (active). The Potency in test [9] was 14.8 nM (active).

As for `CN[C@H]1CCc2cc(OC)c(OC)c(OC)c2-c2ccc(OC)c(=O)cc21`, the Potency is 18.7 nM (active) and 1.16 µM (active) in test [1]; 8.3 nM (active) in test [2]; 37 nM (active) in test [3]; 3.7 nM (active) in test [4]; 1 nM (active) in [5]; 1.2 nM (active) in test [6]. Moreover, the figures for the Potency in [7], in test [8] and in test [9] were 2.6 nM (active), 6.1 nM (active) and 1 nM (active), respectively.

`O=c1c2ccccc2nc2n1CCc1c-2[nH]c2ccccc12`: the Potency result in test [1], in [2], in test [3], in test [4], in test [5] and in [6] was “inactive” each time. In addition, the Potency result in test [7] and in [9] was “inactive” each time. Further, the result in test [11], in test [13], in test [14], in test [15] and in [16] was inactive. Further, the Potency in test [12] was 1510 nM (active).

In the case of `CCn1nnc2c(N3CCOCC3)nc(-c3ccc(NC(=O)Nc4ccc(C(=O)N5CCN(C)CC5)cc4)cc3)nc21`, the Potency in [10] is 58 nM (active); in test [3], 29.4 nM (active); in test [4] it was 235 nM (active); in test [5] it was 46.9 nM (active); in test [6], 93.5 nM (active); in [7] it was 5.9 nM (active). Further, the Potency in test [8] was 17.2 nM (active); in test [9], 743 nM (active).

For the compound `O=C1CCC[C@@H]2[C@H]3CCC[N+]4([O-])CCC[C@@H](CN12)[C@@H]34` (some centres not stated), the Potency entry in test [1], in [2], in test [3], in test [4], in test [5] and in test [6] was “inactive” throughout. For the same compound, the Potency result in [7], in test [8] and in [9] was “inactive” each time.
